Screens from PubChem.
In the library only some 9.4% were active in any assay of this set; here they are far more common.
SMN2 splice enh: enhancers of SMN2 splice variant expression; HEK293 SMN2-luciferase splicing reporter, luminescence, 30-36 h; 2.8% of 210,000 active; AID 1458; Potency, µM (top dose mostly 46.1 µM), without a hit: top-dose activity change, positive = activation, actives largely listed as activators; note: % of control where 0% means no effect; nearly all actives have a fitted effect of over 55% in size
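HEK293 cells carry an SMN2 minigene-luciferase reporter in which exon 7 inclusion puts luciferase in frame. Cells were seeded at 2000 cells/well, attached for 10-12 hours, then exposed to compounds for 30-36 hours at 37C before ONE-Glo luminescence.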
FLuc modulator: counter-screen for miR-21 project: firefly luciferase inhibitors or activators; P08659; purified FLuc, Km substrates, luminescence inhibition; Potency, µM (doses to about 57.5 µM), for the others: at the top dose activity change, negative = inhibition, usual class: inhibitors; 6.9% of 360,000 active; AID 588342;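 note: plate controls were vehicle for no effect and reference inhibitor for full effect; nearly all actives have a fitted effect of over 55% in size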
Target sequence (P08659 whole entry, looked up): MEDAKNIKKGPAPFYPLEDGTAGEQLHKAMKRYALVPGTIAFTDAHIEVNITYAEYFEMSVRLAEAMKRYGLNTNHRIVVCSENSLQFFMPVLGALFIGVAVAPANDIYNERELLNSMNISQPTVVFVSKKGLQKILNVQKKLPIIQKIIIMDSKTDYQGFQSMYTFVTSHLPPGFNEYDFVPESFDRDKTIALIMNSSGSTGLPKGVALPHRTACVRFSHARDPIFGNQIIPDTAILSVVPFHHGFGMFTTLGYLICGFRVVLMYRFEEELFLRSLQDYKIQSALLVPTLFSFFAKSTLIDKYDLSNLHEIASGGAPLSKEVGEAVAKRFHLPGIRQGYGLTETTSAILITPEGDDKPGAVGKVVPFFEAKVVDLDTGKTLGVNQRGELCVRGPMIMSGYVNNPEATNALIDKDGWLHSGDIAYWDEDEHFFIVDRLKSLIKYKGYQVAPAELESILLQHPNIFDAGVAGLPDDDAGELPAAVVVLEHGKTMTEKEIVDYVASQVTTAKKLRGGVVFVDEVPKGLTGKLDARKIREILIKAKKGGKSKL
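Biochemical qHTS of compounds, final roughly 60 µM downward over six points, against 10 nM purified firefly luciferase using Km concentrations of substrates (10 uM D-luciferin, 10 uM ATP) in Tris acetate pH 7.5 buffer; luminescence output.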
ELG1 DNA repair: inhibitors of ELG1-dependent DNA repair in HEK293T cells | HEK293T ELG1-luciferase reporter, luminescence, 16 h; DNA damage induced by 5-fluorouridine | Potency, µM (doses to about 46.1 µM), inactives show at the top dose activity change, negative = inhibition, hits mostly inhibitors | 2.3% of 330,000 active; note: % is set by controls: 0 for no effect and ±100 for the full control effect; nearly all actives have a fitted effect of over 55% in size
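Quantitative HTS, concentration-response format. 2,000 cells/well co-treated with 5-fluorouridine and compound, 16 hr in 5% CO2 at 37 °C; ONE-Glo luminescence read after 30 min.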
ELG1 genotoxic: inducers of genotoxicity in HEK293T ELG1-luciferase cells; HEK293T ELG1-luciferase reporter, luminescence, 16 h; Potency, µM (top dose mostly 46 µM), for the others: top-dose activity change, positive = activation, most hits filed as activators; 1.3% of 330,000 active; note: % of control where 0% means no effect; nearly all actives have a fitted effect of over 60% in size
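Genotoxic stress is detected as increased luminescence from luciferase-tagged ELG1 in HEK293T cells, measured with ONE-Glo after a 16 hr treatment at 37 °C.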
NPC1 promoter act: NPC1 promoter activation; Potency, µM (top dose mostly 9.22 µM), for inactives: at the top dose activation, most hits filed as activators; AID 485313; Huh7 NPC1 promoter luciferase reporter, 24 h; 2.4% of 320,000 active; note: % of control where 0% means no effect; nearly all actives have a fitted effect of over 60% in size
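In 1536-well qHTS, Huh7 cells harboring an NPC1 promoter–luciferase construct received compound for 24 h; activation was quantified by luminescence following luciferase reagent addition.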
Rab9 promoter act: activates the Rab9 promoter; Huh7 Rab9 promoter-luciferase reporter, luminescence, 24 h; 2.8% of 320,000 active; Potency, µM (top dose mostly 9.22 µM), for inactives: at the top dose activation, negative = inhibition, usual class: activators; note: % of control where 0% means no effect; nearly all actives have a fitted effect of over 60% in size
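Rab9 promoter-driven luciferase in stably transfected Huh7 cells; 1500 cells/well rested 2 h, exposed to compound in DMSO for 24 h at 37 °C, 5% CO2. Luminescence read 10 min after adding luciferase reagent at ambient temperature.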
* hit, by the source's call; ? = inconclusive; nt = no result shown; [ ] = another dose, or the depositor's remark. Calls come from the whole dose curve; as a rule, active = well fitted curve in the direction sought with a large enough effect; inconclusive = small, poorly fitted or top-dose-only effect, or another doubt; inactive = no such curve, though single readings can be large; an effect the other way counts as inactive or inconclusive. Potency is the fitted concentration of half-maximal effect.

SMILES	SMN2 splice enh	FLuc modulator	ELG1 DNA repair	ELG1 genotoxic	NPC1 promoter act	Rab9 promoter act
CC(=O)Nc1nc(C)c(C(C)=O)s1	2%	0%	-3%	-5%	-2%	9%
COc1ccc(C(=O)NNC(=O)CSc2nnc(COc3ccccc3OC)n2C)cc1	?	-15%	0%	5%	-2%	-2%
Cc1cccc2c1ncc1c(=O)n(-c3ccccc3)[nH]c12	nt	4.3µM*	?	?	3.2µM*	2.2µM*
Clc1cccc(CNc2cc(-c3ccccc3)nc3nncn23)c1	1%	-1%	nt	nt	nt	nt
CCOC(=O)CSc1nc2cc3c(cc2cc1C#N)OCO3	13µM*	3%	?	23µM*	?	-30%
CC1CCCC(NC(=O)C2COc3ccccc3O2)C1C (centres undefined)	nt	4%	0%	2%	1%	12%
COc1ccc(/C=N/NC(=O)c2sc(C)nc2C)cc1	26%	?	5%	2%	-9%	-2%
CCN(CC)CCCNC(=O)c1ccc2c3n(nc2c1)-c1ccc(Cl)cc1CO3	nt	?	?	?	?	0.89µM*
Clc1cccc(N2CCN(CCNc3nc4ccccc4n4cnnc34)CC2)c1	-44%	5%	21µM*	-11%	1%	-6%
COc1ccc2c(c1)OC1(O)COc3cc(OC)c(OC)cc3C1=C2 (centres undefined)	-19%	nt	nt	nt	nt	nt
Nc1c(-c2cccc([N+](=O)[O-])c2)nc2ccccn12	?	17µM*	?	?	?	3.2µM*
O=C(c1c(F)cccc1F)N1CCN(c2ccccc2F)CC1	-14%	-1%	0%	-3%	1%	2%
COC(=O)C1CCN(C(=O)C2CCN(C(=O)[C@@H](NS(=O)(=O)c3ccc(C)cc3)C(C)C)CC2)CC1	nt	-2%	-3%	-7%	2%	-4%
CC(C)(C)c1ccc(/C=N/n2cnnc2)cc1	12%	19µM*	14%	8%	1%	-8%
COC(=O)C1=C(O)/C(=C\c2ccc(CNS(=O)(=O)c3ccccc3)o2)N=C1C	-9%[1.84 µM]	1%	11%	0%	9%	14%
COc1ccc(/C=N/NC(=S)Nc2ccccc2[N+](=O)[O-])cc1O	?	0.43µM*	?	5.2µM*	22%	-2%
COc1ccc(C(=O)c2c(C(F)(F)F)oc3c2C(=O)c2ccccc2C3=O)cc1	-69%	-2%	10µM*	-27%	-22%	-34%
O=C(Nc1ccc(Br)cc1)C1CCCN1S(=O)(=O)c1ccc(F)cc1 (centres undefined)	-40%	0%	nt	nt	nt	nt
CCOC(=O)CNC(=O)N1CCc2cc(S(=O)(=O)N3CCC(C)CC3)ccc21	0%	-1%	nt	nt	nt	nt
COc1ccc(CCNC(=O)c2ccc(CS(=O)(=O)c3ccc(Cl)cc3)o2)cc1OC	-46%	1%	?	-17%	-7%	-18%
Cc1nn(-c2ccccc2)c(Cl)c1C(=O)Nc1nnc(C2CCCC2)s1	-8%	-18%	-4%	0%	7%	-4%
C=CC(=O)OCCCC	4%	nt	nt	nt	nt	nt
CCn1c(SCc2nc3ccccc3s2)nnc1-c1cccs1	?	15µM*	?	?	18%	?
c1ccc(COc2ccc(OCCCCN3CCCC3)cc2)cc1	nt	12µM*	?	?	2.2µM*	2.5µM*
CC(=O)Nc1nonc1-c1nnc(SCc2ccccc2C)n1C	nt	-8%	nt	nt	nt	nt
SMILES	SMN2 splice enh	FLuc modulator	ELG1 DNA repair	ELG1 genotoxic	NPC1 promoter act	Rab9 promoter act
Cn1nnnc1SCCCNCc1cccc(OCc2ccccc2)c1	nt	-2%	nt	nt	nt	nt
COc1cc(SC)ccc1C(=O)Nc1ccc2ncccc2c1	nt	0.76µM*	?	?	1.3µM*	0.45µM*
O=C(COc1ccc(F)cc1)Nc1nccs1	11µM*	7.6µM*	?	?	2µM*	1µM*
COc1cccc(/C=N/NC(=O)C(=O)N/N=C/c2cccc(OC)c2O)c1O	-36%	0%	?	2%	-34%	-23%
O=C(Nc1ccc(-c2cn3ccccc3n2)cc1)c1cccs1	11µM*	1.9µM*	?	?	1.8µM*	3.5µM*
CCOC(=O)c1ccc(N/C=C/C(=O)c2ccccc2)cc1	nt	6µM*	?	-6%	11%	?
COc1ccc(CNC(=O)CCc2c(C)c3ccc(OC)c(C)c3oc2=O)cc1OC	-1%	0%	nt	nt	nt	nt
CC(C)(C)c1ccc(-c2cc(C(=O)NNC(=O)Nc3ccccc3)c3ccccc3n2)cc1	14µM*	0.48µM*	?	?	?	21%
COc1ccc(NC(=O)Cn2c(=O)n(-c3cccc(C(F)(F)F)c3)c(=O)c3sccc32)cc1	-18%	-1%	nt	nt	nt	nt
CN(C)c1ccc(/C=C(\Cl)c2nc3ccccc3s2)cc1	-111%	1.2µM*	?	?	2.5µM*	1µM*
COc1ccc2c(c1)CCc1c(C(=O)Nc3cc(OC)c(Cl)cc3OC)noc1-2	3%	-5%	nt	nt	nt	nt
Cn1nnnc1SCCNCc1ccccc1OCc1ccc(Cl)cc1Cl	-104%	-16%	nt	nt	nt	nt
CC(C)c1ccc(/C=C/C2=NNC(=O)CC2)cc1	10µM*	5.4µM*	?	?	-18%	?
COC(=O)c1cn(-c2ccccc2)nc1-c1ccncc1	-11%	1%	0%	3%	0%	1%
Cc1cc(N2CCOCC2)n2cc(-c3ccc(F)cc3)nc2n1	nt	?	-2%	4%	3%	-2%
